Potency data for 104 molecules are collected here from PubChem BioAssay AID504834 (National Center for Advancing Translational Sciences (NCATS), 2011).

In all, about 320,000 compounds went through this assay and about 22,000 (6.9%) were called active. Where a call stands in place of a potency, no number is given. Roughly 27% stayed inconclusive and do not appear here. The call rests on the fitted dose curve; in most records, active means well fitted inhibition curve with a large enough effect; inconclusive means small, poorly fitted or top-dose-only effect, or another doubt; inactive means no such curve, though single readings can be large or run the other way. The sample as a whole holds a higher share of actives than the screen did.
Potency means the concentration at half of the fitted maximal effect.

The nature of the experiment: Primary qHTS for delayed death inhibitors of the malarial parasite plastid, 96 hour incubation. As to conditions: P. falciparum luciferase reporter growth; series mostly up to 28.7 µM. In outline: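 Plates of compound plus infected erythrocytes (2% hematocrit, 0.05% parasitemia final) incubate 96 hours, 37 C, 5% CO2. Detection reagent added; reduced luminescence from the parasites' luciferase reporter flags inhibition.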
In general terms: qHTS replaces the single test concentration by a dilution series.
Consider `CCOC(=O)C1(Cc2ccc(O)cc2)NC(c2ccccc2F)C2C(=O)N(C)C(=O)C21` (centres undefined), for which the Potency result is “inactive”.

For `CCN1C(=O)[C@H]2[C@@H](c3ccc(-c4ccc(F)cc4)cc3)N[C@@](Cc3ccccc3)(C(=O)OC)[C@H]2C1=O`, the Potency is 5.86 µM (active).

Take `CCN1C(=O)[C@H]2[C@@H](c3ccc(SC4CCCCC4)c(OC)c3)N[C@@](Cc3ccccc3)(C(=O)OC)[C@H]2C1=O`: the Potency result is “inactive”.

On to `CCC(C)CCN1CCN=C1N(C)C` (centres undefined), for which the Potency result was “inactive”.

As to `CCOc1ccc(/C=N\NC(=O)c2c(C)nc3cc(C)ccn23)cc1`, the Potency result is “inactive”.

On to `CCOC(=O)c1nnn(-c2nonc2-n2cccc2)c1CN1CCC(C(=O)OCC)CC1`, for which the Potency is 0.928 µM (active).

Take `CCOC(=O)C1CCN(Cc2ccc(-c3ccccc3)cc2)CC1`: the Potency entry was “inactive”.

On to `CCN(CC)Cc1c(C(=O)OC)nnn1-c1nonc1N`, for which the Potency entry was “inactive”.

`CCn1c(=O)c(C(=O)NCc2ccc3c(c2)OCO3)c(O)c2ccccc21`: the Potency entry was “inactive”.

For `CCO[C@@H]1OC(C(N)=O)=C[C@H](c2ccc(Br)cc2)[C@H]1CCCO`, the Potency result was “inactive”.

In the case of `C=CCNC(=O)COc1coc(CN2CCN(Cc3ccccc3)CC2)cc1=O`, the Potency is 13.1 µM (active).

For `COC(=O)c1cc(C(=O)NC(C)C2CC3CCC2C3)cc([N+](=O)[O-])c1` (centres undefined), the Potency entry is “inactive”.

As to `O=C(CCNC(=O)c1ccc(Br)cc1)NCCCc1ccccc1`, the Potency entry is “inactive”.

`Cc1onc(-c2c(Cl)cccc2Cl)c1C(=O)c1c[nH]c(C(=O)NC2CC2)c1`: the Potency result was “inactive”.

Consider `CN(C)CCN(C(=O)C1=COCCO1)c1nc2ccc(Cl)cc2s1`, for which the Potency entry is “inactive”.

For the molecule `COc1ccc(Nc2cc(=O)oc3ccccc23)cc1`, the Potency was 2.62 µM (active).

As for `NC(=O)C1CCCN(CC(=O)N2CCN(c3ccccc3)CC2)C1` (centres undefined), the Potency result was “inactive”.

As to `O=C(CNC(=O)c1ccccc1Br)NNC(=O)c1cccs1`, the Potency result was “inactive”.

In the case of `O=c1c2ccccc2nc(-c2ccco2)n1-c1ccc(Br)cn1`, the Potency entry was “inactive”.

In the case of `O=C(NCCCN1CCOCC1)c1ccc([N+](=O)[O-])cc1[N+](=O)[O-]`, the Potency result was “inactive”.

In the case of `CCCC(=O)N1CCC(CCC(=O)NC2CC2)CC1`, the Potency entry was “inactive”.

As for `CCCCCCCC(=O)OC(CN1CCCCCC1)CN1CCCC1=O` (centres undefined), the Potency result was “inactive”.

Consider `CNC(=O)c1sc(NCc2ccccc2OC)nc1C`, for which the Potency entry was “inactive”.

In the case of `COc1cccc(CNC(=O)COC(=O)CN2C(=O)NC3(CCCCC3C)C2=O)c1` (centres undefined), the Potency entry is “inactive”.

Turning to `O=C(c1cccc(Br)c1)N1CCN(C2=NS(=O)(=O)c3ccccc32)CC1`, the Potency result was “inactive”.

With `CCc1ccc(N2CC(C(=O)Nc3ccc(S(=O)(=O)Nc4nccs4)cc3)CC2=O)cc1` (centres undefined), the Potency entry is “inactive”.

As to `COc1ccc(CNC(=O)C(C)n2nc(C)c3c(C)n(-c4ccccc4)nc3c2=O)c(OC)c1` (centres undefined), the Potency was 10.4 µM (active).

For `CC(=O)N/C(=C\c1ccccc1)C(=O)OC(C)C(=O)N(C)c1ccccc1` (centres undefined), the Potency result is “inactive”.

`CCOc1ccc(NC(=O)COC(=O)C2CCC(=O)N2)c([N+](=O)[O-])c1` (centres undefined): the Potency entry is “inactive”.

For `COc1ccc(CNC(=O)COC(=O)c2c(C)nn(-c3ccccc3)c2C)cc1OC`, the Potency result was “inactive”.

In the case of `C=CCNC(=O)c1ccc2c3n(nc2c1)-c1ccc(C)cc1CO3`, the Potency entry is “inactive”.

For the molecule `O=C(CNCc1ccco1)Nc1cc(S(=O)(=O)N2CCOCC2)ccc1N1CCCC1`, the Potency entry was “inactive”.

Consider `CCOC(=O)C1CN(S(=O)(=O)c2ccc(OC)cc2)c2cc(Cl)ccc2O1` (centres undefined), for which the Potency result is “inactive”.

Consider `COc1cc2cc(C(=O)N/N=C/c3cccc(OC)c3OC)[nH]c2cc1OC`, for which the Potency entry is “inactive”.

Regarding `COP(=O)(NS(=O)(=O)c1ccccc1)OC`, the Potency is 5.22 µM (active).

Take `Cn1c(=O)cc(SCC(=O)N2CCCC2)c2cc(Cl)ccc21`: the Potency result is “inactive”.

`CCOC(=O)C1=C(CSc2nccn2C)NC(=O)NC1c1ccc(OC)cc1` (centres undefined): the Potency was 13.1 µM (active).

Take `Cc1ccc(NC(=O)Cn2nnc(C(=O)NCc3ccco3)c2N)c(C)c1`: the Potency result was “inactive”.

Turning to `COC(=O)C1(C)NC(c2ccccc2OC)C2C(=O)N(c3ccccc3)C(=O)C21` (centres undefined), the Potency result was “inactive”.

Regarding `COc1ccc(CNC(=O)c2cc(C(=O)C3CC3)c[nH]2)cc1`, the Potency result was “inactive”.

Consider `NC1=NC[C@@H](Cc2ccc(O)cc2)N1CC1CCCCC1`, for which the Potency is 2.33 µM (active).

With `Cc1nn(CC(=O)N/N=C/c2ccc(F)cc2)c(C)c1[N+](=O)[O-]`, the Potency result was “inactive”.

`O=C(CN(C(=O)c1csnn1)c1ccc(Br)cc1)NC1CCCC1`: the Potency result was “inactive”.

As for `O=C(NCc1cccs1)c1ccc(CS(=O)Cc2ccccc2Cl)o1` (centres undefined), the Potency result was “inactive”.

For the molecule `CCCOc1ccc(C(=O)CCC(=O)OC(C)C(=O)Nc2ccc(NC(C)=O)cc2)cc1` (centres undefined), the Potency result was “inactive”.

In the case of `O=S(=O)(NCCCN1CCOCC1)c1ccc(F)c(Cl)c1`, the Potency result was “inactive”.

With `Cc1cc2cc(CNC(=O)c3cccs3)ccc2[nH]1`, the Potency entry was “inactive”.

For the molecule `O=C1OCC2=C1C(c1ccccc1)CC(=O)N2c1cccc(F)c1` (centres undefined), the Potency result was “inactive”.

As for `O=C(NCc1ccc2c(c1)OCO2)c1ccc2c(c1)C(=O)N(CC1CCCO1)C2=O` (centres undefined), the Potency entry was “inactive”.

Turning to `CCCC(NC(=O)c1ccccc1)c1nc2ccccc2n1Cc1ccc(C(=O)OC)o1` (centres undefined), the Potency is 8.28 µM (active).

Regarding `COc1ccc(-c2ccc3nnc(SCC(=O)Nc4ccc(NC(C)=O)cc4)n3n2)cc1`, the Potency entry was “inactive”.

Turning to `O=C(COC(=O)c1cnccn1)Nc1ccc(Cl)cc1C(F)(F)F`, the Potency result is “inactive”.

`CCOC(=O)c1c(C)[nH]c(C(=O)OCC(=O)c2ccc(OC)cc2OC)c1C`: the Potency result was “inactive”.

`COc1cccc(CNC(=O)c2n[nH]c3ccccc23)c1`: the Potency result is “inactive”.

With `CCOc1ccc(NC(=O)CN(C)C(=O)Cn2c(=O)cnc3ccccc32)cc1OCC`, the Potency entry was “inactive”.

Take `CCC(=O)N(Cc1ccccc1)c1ccccn1`: the Potency entry was “inactive”.

As to `CCOC(=O)CNc1nc2ccccc2n2c(C)nnc12`, the Potency result is “inactive”.

In the case of `CC1(C)CC(=O)C=C(Nc2ccccc2)C1`, the Potency entry is “inactive”.

As for `COc1ccc(NC(=O)CCCC2CCCCC2)c(OC)c1`, the Potency result is “inactive”.

Take `CN(CC(=O)Nc1cccc(F)c1)C(=O)C1=COCCO1`: the Potency entry is “inactive”.

In the case of `CCc1nccn1CCC(=O)N1CCCC(N2CCN(c3ccccc3F)CC2)C1` (centres undefined), the Potency result is “inactive”.

For `COCCN1C(=O)N[C@@H](c2ccccc2)C(C(=O)OC)=C1C`, the Potency entry is “inactive”.

Turning to `CC(=O)Nc1ccc(NC(=O)CCCNC(=O)c2ccc(Cl)cc2)cc1`, the Potency result was “inactive”.

In the case of `O=S(=O)(NCCNS(=O)(=O)c1ccccc1)c1ccccc1`, the Potency entry was “inactive”.

`Cc1ccc(C(=O)CN2C(=O)NC3(CCc4ccccc43)C2=O)c(C)c1` (centres undefined): the Potency result is “inactive”.

Turning to `Cc1onc(-c2c(Cl)cccc2Cl)c1C(=O)NNC(=O)c1c(-c2c(Cl)cccc2Cl)noc1C`, the Potency was 8.28 µM (active).

Regarding `O=C(Cn1c(-c2ccccn2)nc2ccccc21)NCCN1CCOCC1`, the Potency entry was “inactive”.

Turning to `CC(=O)c1cccc(NC(=S)N2CCCC2)c1`, the Potency result is “inactive”.

Consider `COc1ccc(CCNc2ncnc3c2nnn3Cc2ccccc2)cc1`, for which the Potency is 2.94 µM (active).

Take `CC(=O)N1N=C(c2ccncc2)OC1(Cc1ccccc1)Cc1ccccc1`: the Potency was 11.7 µM (active).

As for `CC(C)C(c1nnnn1C1CCCCC1)N1CCN(C(=O)c2ccco2)CC1` (centres undefined), the Potency entry is “inactive”.

With `CCN(Cc1ccncc1)C(=O)CCc1ccccc1`, the Potency is 13.1 µM (active).

Regarding `Cc1c(C(=O)N2CCOCC2)[nH]c2ccc(OCc3ccccc3)cc12`, the Potency entry was “inactive”.

For the molecule `Cc1ccc(/C=N/NC(=O)CNC(=O)COc2ccccc2)o1`, the Potency result was “inactive”.

Turning to `O=C1c2cccc3c([N+](=O)[O-])ccc(c23)C(=O)N1CC1CCCO1` (centres undefined), the Potency was 10.4 µM (active).

Regarding `COc1ccc(C(=O)CCc2ccccc2O)c(OC)c1`, the Potency entry was “inactive”.

On to `Cn1cnc([N+](=O)[O-])c1Sc1ccccc1`, for which the Potency is 11.7 µM (active).

In the case of `c1ccc2cc3c(NCCN4CCOCC4)ccnc3cc2c1`, the Potency was 0.165 µM (active).

In the case of `Cc1cc(Br)ccc1NC(=S)NC1CCCC1`, the Potency result is “inactive”.

With `CC(=O)c1ccc(S(=O)(=O)NC2CC(=O)N(c3ccc4c(c3)OCCO4)C2)cc1` (centres undefined), the Potency entry was “inactive”.

As to `COc1c(O)cc2oc(-c3ccc(O)c(O)c3)cc(=O)c2c1O`, the Potency entry was “inactive”.

On to `O=Cc1cn(-c2ccccc2)nc1-c1ccccn1`, for which the Potency entry was “inactive”.

As to `CCc1ccc(C(=O)OCC(=O)Nc2cccc(S(=O)(=O)NC3=NCCCCC3)c2)cc1`, the Potency was 10.4 µM (active).

As to `Cc1ccc(NC(=O)Nc2ccccc2)c(Br)c1`, the Potency was 7.38 µM (active).

On to `Cc1cc2oc(=O)cc(CN(C)Cc3ccc(OC(F)F)cc3)c2cc1Cl`, for which the Potency is 2.62 µM (active).

In the case of `O=C(CSc1nnnn1-c1ccccc1)NCc1ccco1`, the Potency result is “inactive”.

With `CCOC(=O)C1=C(CN2CCc3ccccc32)NC(=O)NC1c1ccc(Cl)cc1` (centres undefined), the Potency was 2.08 µM (active).

`COc1cc2c(cc1OC)C(C(=O)Nc1cc(C)c(OC)c(C)c1)CC(=O)N2` (centres undefined): the Potency entry was “inactive”.

Take `COc1ccc(-c2nc(CS(=O)(=O)CC(=O)NCc3cccc(Br)c3)c(C)o2)cc1`: the Potency result was “inactive”.

Take `COC(=O)C1=CN(c2ccc(F)c(F)c2)C=C(C(=O)OC)C1c1ccc([N+](=O)[O-])cc1`: the Potency result was “inactive”.

With `CCOc1ncccc1C(=O)OCC(=O)Nc1cccc(S(=O)(=O)N2CCCCCC2)c1`, the Potency result was “inactive”.

As to `COc1ccc(C2=NOC(Cn3nc(C(=O)NCc4ccc5c(c4)OCO5)cc3-c3ccccc3)C2)cc1` (centres undefined), the Potency was 10.4 µM (active).

As for `O=C1CC(c2cccc(Br)c2)C2=C(CCCC2=O)N1` (centres undefined), the Potency entry is “inactive”.

`CCOC(=O)C1CCN(C(=O)COC(=O)C2CCN(S(=O)(=O)c3ccc4c(c3)OCCO4)CC2)CC1`: the Potency entry was “inactive”.

Consider `COc1cccc(OC)c1C(=O)Nc1c(C(=O)N2CCN(c3ccccn3)CC2)oc2ccccc12`, for which the Potency result was “inactive”.

For `CC1(C)Cc2c(sc3nc4n(c(=N)c23)CCCCC4)CO1`, the Potency result was “inactive”.

In the case of `Nc1c(C(=O)NCc2ccccc2)nnn1Cc1cccc(Cl)c1`, the Potency result is “inactive”.

Turning to `Cc1nc2c(C(=O)NCc3ccc4c(c3)OCO4)c[nH]n2c(=O)c1Cc1ccccc1F`, the Potency result is “inactive”.

For the molecule `CN1C(=O)c2ccc(C(=O)Nc3ccc(Br)cn3)cc2C1=O`, the Potency result is “inactive”.

Take `CCC1OC(c2ccc([N+](=O)[O-])cc2)=Nc2ccccc21` (centres undefined): the Potency entry is “inactive”.

`O=S(=O)(c1ccc2c(c1)OCCO2)N1CCc2ccccc21`: the Potency result was “inactive”.

Consider `COc1ccccc1C(=O)COC(=O)CNS(=O)(=O)c1ccc(NC(C)=O)cc1`, for which the Potency entry is “inactive”.

Take `CCO[C@H]1OC(C(=O)N2CCN(Cc3ccccc3)CC2)=C[C@@H](c2cn(C(C)=O)c3ccccc23)[C@@H]1CCCO`: the Potency is 9.28 µM (active).

As for `O=C(N/C(=C\c1ccc([N+](=O)[O-])cc1)C(=O)N1CCCCC1)c1ccco1`, the Potency result is “inactive”.
